Laboratory results: article PMC12820563, “FoxP3 forms a head-to-head dimer in vivo and stabilizes its multimerization on adjacent microsatellites”
The full ranking holds about 16,000 sequences; the median of “rpm ratio (pull-down/input)” is about 0.94, and the highest 2% start at about 1.7. Shown is part of a subset that was picked to be rich in the highest values.

Target: T1, MBP-FoxP1dN (Mus musculus, UniProt P58462 326-579)
T1 sequence: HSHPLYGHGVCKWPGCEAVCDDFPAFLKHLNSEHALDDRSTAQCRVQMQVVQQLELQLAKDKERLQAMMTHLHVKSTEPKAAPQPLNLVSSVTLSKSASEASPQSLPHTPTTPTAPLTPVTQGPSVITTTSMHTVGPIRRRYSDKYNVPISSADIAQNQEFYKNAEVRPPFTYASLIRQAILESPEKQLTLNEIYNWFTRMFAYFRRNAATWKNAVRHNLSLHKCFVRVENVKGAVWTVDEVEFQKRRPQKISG
Experiment: PD-seq (MBP pull-down with sequencing); 20 mM Tris-HCl pH 7.5, 100 mM NaCl, 1.5 mM MgCl2, 0.4 uM protein, 0.1 uM dsDNA library, 30 min, room temperature, amylose pull-down; high values mean tight binding
Details: protein: recombinant; tags: His6-MBP; chain copies: 2; dsDNA, one strand shown
Method in brief: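 Amylose resin was used to capture complexes formed during 30 min at room temperature in Tris pH 7.5 buffer with NaCl and MgCl2 between 0.4 µM His6-MBP-tagged mouse FoxP3 or FoxP1 fragment lacking the N-terminus, expressed in E. coli, and 0.1 µM Klenow-filled double-stranded degenerate DNA library. After three washes, the DNA was released with proteinase K, barcoded by PCR and sequenced on Illumina. Binding is pooled-replicate reads-per-million enrichment, pull-down over input.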

Sequence | binding signal
GATGATTGTTCTCCCAGCTGATGAATTGTTTGTATCGAGTAAACAAATTTTCCTAATCTTTCTGTTCAAGCGCCATCTAC | 2.64 RPM ratio (pull-down/input)
GATGATTGTTCTCCCAGCTGATGAATTAATTACATCGAGTAAACAAATTTTCCTAATCTTTCTGTTCAAGCGCCATCTAC | 1.26 RPM ratio (pull-down/input)
GATGATTGTTCTCCCAGCTGATGAATTGTTCGTTTCGAGTAAACAAATTTTCCTAATCTTTCTGTTCAAGCGCCATCTAC | 1.15 RPM ratio (pull-down/input)
GATGATTGTTCTCCCAGCTGATGAATTATGAGATTCGAGTAAACAAATTTTCCTAATCTTTCTGTTCAAGCGCCATCTAC | 0.995 RPM ratio (pull-down/input)
GATGATTGTTCTCCCAGCTGATGAATTGGTACCTTCGAGTAAACAAATTTTCCTAATCTTTCTGTTCAAGCGCCATCTAC | 0.97 RPM ratio (pull-down/input)
GATGATTGTTCTCCCAGCTGATGAATTGTTATCCTCGAGTAAACAAATTTTCCTAATCTTTCTGTTCAAGCGCCATCTAC | 1.55 RPM ratio (pull-down/input)
GATGATTGTTCTCCCAGCTGATGAATTGTTGTCTTCGAGTAAACAAATTTTCCTAATCTTTCTGTTCAAGCGCCATCTAC | 2.29 RPM ratio (pull-down/input)
GATGATTGTTCTCCCAGCTGATGAATTCATATTTTCGAGTAAACAAATTTTCCTAATCTTTCTGTTCAAGCGCCATCTAC | 1.74 RPM ratio (pull-down/input)
GATGATTGTTCTCCCAGCTGATGAATTCTGGCTGTCGAGTAAACAAATTTTCCTAATCTTTCTGTTCAAGCGCCATCTAC | 0.808 RPM ratio (pull-down/input)
GATGATTGTTCTCCCAGCTGATGAATTTCTAATATCGAGTAAACAAATTTTCCTAATCTTTCTGTTCAAGCGCCATCTAC | 1.09 RPM ratio (pull-down/input)
GATGATTGTTCTCCCAGCTGATGAATTCATCGGATCGAGTAAACAAATTTTCCTAATCTTTCTGTTCAAGCGCCATCTAC | 0.838 RPM ratio (pull-down/input)
GATGATTGTTCTCCCAGCTGATGAATTCTATTTTTCGAGTAAACAAATTTTCCTAATCTTTCTGTTCAAGCGCCATCTAC | 1.61 RPM ratio (pull-down/input)
GATGATTGTTCTCCCAGCTGATGAATTTTATGTGTCGAGTAAACAAATTTTCCTAATCTTTCTGTTCAAGCGCCATCTAC | 1.13 RPM ratio (pull-down/input)
GATGATTGTTCTCCCAGCTGATGAATTGGCTTTCTCGAGTAAACAAATTTTCCTAATCTTTCTGTTCAAGCGCCATCTAC | 0.862 RPM ratio (pull-down/input)
GATGATTGTTCTCCCAGCTGATGAATTATTATGTTCGAGTAAACAAATTTTCCTAATCTTTCTGTTCAAGCGCCATCTAC | 1.69 RPM ratio (pull-down/input)
GATGATTGTTCTCCCAGCTGATGAATTAGTGCAGTCGAGTAAACAAATTTTCCTAATCTTTCTGTTCAAGCGCCATCTAC | 0.937 RPM ratio (pull-down/input)

Sequence | binding signal
GATGATTGTTCTCCCAGCTGATGAATTCCGAGATTCGAGTAAACAAATTTTCCTAATCTTTCTGTTCAAGCGCCATCTAC | 0.799 RPM ratio (pull-down/input)
GATGATTGTTCTCCCAGCTGATGAATTTATTGGCTCGAGTAAACAAATTTTCCTAATCTTTCTGTTCAAGCGCCATCTAC | 1.09 RPM ratio (pull-down/input)
GATGATTGTTCTCCCAGCTGATGAATTAACATCGTCGAGTAAACAAATTTTCCTAATCTTTCTGTTCAAGCGCCATCTAC | 0.998 RPM ratio (pull-down/input)
GATGATTGTTCTCCCAGCTGATGAATTTCTGTTTTCGAGTAAACAAATTTTCCTAATCTTTCTGTTCAAGCGCCATCTAC | 2.32 RPM ratio (pull-down/input)
GATGATTGTTCTCCCAGCTGATGAATTCGCGCAGTCGAGTAAACAAATTTTCCTAATCTTTCTGTTCAAGCGCCATCTAC | 0.818 RPM ratio (pull-down/input)
GATGATTGTTCTCCCAGCTGATGAATTGCGCGAATCGAGTAAACAAATTTTCCTAATCTTTCTGTTCAAGCGCCATCTAC | 1.14 RPM ratio (pull-down/input)
GATGATTGTTCTCCCAGCTGATGAATTGTTGTCATCGAGTAAACAAATTTTCCTAATCTTTCTGTTCAAGCGCCATCTAC | 2.36 RPM ratio (pull-down/input)
GATGATTGTTCTCCCAGCTGATGAATTGTCATATTCGAGTAAACAAATTTTCCTAATCTTTCTGTTCAAGCGCCATCTAC | 1.17 RPM ratio (pull-down/input)
GATGATTGTTCTCCCAGCTGATGAATTATCTGAATCGAGTAAACAAATTTTCCTAATCTTTCTGTTCAAGCGCCATCTAC | 0.99 RPM ratio (pull-down/input)
GATGATTGTTCTCCCAGCTGATGAATTGATCTATTCGAGTAAACAAATTTTCCTAATCTTTCTGTTCAAGCGCCATCTAC | 1.15 RPM ratio (pull-down/input)
GATGATTGTTCTCCCAGCTGATGAATTTACCTCCTCGAGTAAACAAATTTTCCTAATCTTTCTGTTCAAGCGCCATCTAC | 1.07 RPM ratio (pull-down/input)
GATGATTGTTCTCCCAGCTGATGAATTTGCAAAATCGAGTAAACAAATTTTCCTAATCTTTCTGTTCAAGCGCCATCTAC | 1.13 RPM ratio (pull-down/input)
GATGATTGTTCTCCCAGCTGATGAATTCCTGATTTCGAGTAAACAAATTTTCCTAATCTTTCTGTTCAAGCGCCATCTAC | 1.02 RPM ratio (pull-down/input)
GATGATTGTTCTCCCAGCTGATGAATTATCGGCTTCGAGTAAACAAATTTTCCTAATCTTTCTGTTCAAGCGCCATCTAC | 0.859 RPM ratio (pull-down/input)
GATGATTGTTCTCCCAGCTGATGAATTGCTATTTTCGAGTAAACAAATTTTCCTAATCTTTCTGTTCAAGCGCCATCTAC | 2.22 RPM ratio (pull-down/input)
